# Test results from article PMC7862700, “An all-to-all approach to the identification of sequence-specific readers for epigenetic DNA modifications on cytosine”.
# Columns and labels:
# Assay in all cases: DAPPL (digital affinity profiling via proximity ligation, sequencing); 10 mM Tris-HCl pH 7.5, 50 mM NaCl, 1 mM DTT, 4% glycerol, room temperature, 30 min; GST-TFs on glutathione beads, 16-mer random dsDNA library, 0.1% formaldehyde crosslink after washing; high values mean tight binding
# Conditions in all cases: protein: recombinant; tags: N-terminal GST; dsDNA, one strand shown
# [1] = biological target: T1, ELK1 (Homo sapiens, UniProt P19419 1-428)
# T1 sequence: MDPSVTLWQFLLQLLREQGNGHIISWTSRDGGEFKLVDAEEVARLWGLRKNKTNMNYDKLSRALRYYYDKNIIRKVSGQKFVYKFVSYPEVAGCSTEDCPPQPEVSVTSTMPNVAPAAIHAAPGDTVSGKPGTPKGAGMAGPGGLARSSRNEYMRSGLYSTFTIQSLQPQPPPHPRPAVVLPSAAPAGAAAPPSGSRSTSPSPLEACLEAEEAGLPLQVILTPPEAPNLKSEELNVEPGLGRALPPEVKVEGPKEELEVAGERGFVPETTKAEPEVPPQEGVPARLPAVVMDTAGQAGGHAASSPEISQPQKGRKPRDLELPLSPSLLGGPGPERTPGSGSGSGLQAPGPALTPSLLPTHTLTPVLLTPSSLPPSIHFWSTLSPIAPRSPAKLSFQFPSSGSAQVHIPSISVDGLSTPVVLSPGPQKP
# How it was run: (§1)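 Beads coated with glutathione captured GST-fused human transcription factors that had been expressed in yeast, and the factors were then given DNA barcodes and pooled with a tag-only sample. The pools were incubated with 200 nmole of a random double-stranded 16-mer DNA library in Tris/NaCl/DTT/glycerol buffer for 30 min at room temperature, washed, crosslinked with 0.1% formaldehyde and proximity-ligated with BsaI/T4 ligase at 37 °C for 1 h. PCR amplification and Illumina NextSeq500 sequencing came last. Binding signal is each hexamer's read frequency for a factor divided by its frequency for the tag-only sample.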
# [2] = biological target: T2, EHF (Homo sapiens, UniProt Q9NZC4 1-300)
# T2 sequence: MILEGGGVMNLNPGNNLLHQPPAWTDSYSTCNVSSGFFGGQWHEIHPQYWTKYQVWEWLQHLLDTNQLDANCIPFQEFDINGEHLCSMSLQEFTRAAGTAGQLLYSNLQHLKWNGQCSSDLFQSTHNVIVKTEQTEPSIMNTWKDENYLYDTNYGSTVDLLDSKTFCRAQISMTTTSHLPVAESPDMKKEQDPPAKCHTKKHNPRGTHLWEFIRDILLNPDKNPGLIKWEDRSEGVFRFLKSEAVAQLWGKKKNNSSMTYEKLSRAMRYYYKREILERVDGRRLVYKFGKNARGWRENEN
# How it was run: as §1
# [3] = biological target: ETV5 (Homo sapiens, UniProt P41161 1-510)
# How it was run: as §1
# [4] = biological target: T3, ELK4 (Homo sapiens, UniProt P28324-2 1-405)
# T3 sequence: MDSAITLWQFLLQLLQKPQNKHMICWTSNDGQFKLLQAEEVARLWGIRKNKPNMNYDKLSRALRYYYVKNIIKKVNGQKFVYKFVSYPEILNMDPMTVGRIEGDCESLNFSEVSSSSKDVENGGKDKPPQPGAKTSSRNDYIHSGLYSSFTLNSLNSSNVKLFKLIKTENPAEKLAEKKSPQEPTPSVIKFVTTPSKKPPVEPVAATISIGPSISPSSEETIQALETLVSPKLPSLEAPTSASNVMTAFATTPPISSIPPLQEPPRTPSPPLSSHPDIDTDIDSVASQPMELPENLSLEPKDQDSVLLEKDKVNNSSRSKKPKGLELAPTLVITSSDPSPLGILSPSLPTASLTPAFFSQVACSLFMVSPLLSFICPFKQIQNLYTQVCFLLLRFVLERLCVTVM
# How it was run: as §1
# [5] = biological target: T4, ERF (Homo sapiens, UniProt P50548 1-548)
# T4 sequence: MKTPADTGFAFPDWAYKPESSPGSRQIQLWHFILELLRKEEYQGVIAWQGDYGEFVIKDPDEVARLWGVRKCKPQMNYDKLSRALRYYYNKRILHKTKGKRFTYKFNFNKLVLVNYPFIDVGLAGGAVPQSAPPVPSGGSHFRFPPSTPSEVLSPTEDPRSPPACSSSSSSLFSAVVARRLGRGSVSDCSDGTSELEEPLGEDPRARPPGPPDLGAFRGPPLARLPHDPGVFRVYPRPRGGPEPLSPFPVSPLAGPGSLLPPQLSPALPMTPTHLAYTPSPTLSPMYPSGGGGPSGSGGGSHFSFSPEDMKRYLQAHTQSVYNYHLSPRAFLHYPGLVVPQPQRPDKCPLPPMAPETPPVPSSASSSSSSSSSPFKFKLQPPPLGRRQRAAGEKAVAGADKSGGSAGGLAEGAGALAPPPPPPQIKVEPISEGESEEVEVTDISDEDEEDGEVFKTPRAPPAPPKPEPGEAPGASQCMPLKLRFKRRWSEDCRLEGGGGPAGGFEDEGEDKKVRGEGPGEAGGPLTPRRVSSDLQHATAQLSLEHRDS
# How it was run: as §1
# [6] = biological target: T5, ETV3 (Homo sapiens, UniProt P41162-2 1-143)
# T5 sequence: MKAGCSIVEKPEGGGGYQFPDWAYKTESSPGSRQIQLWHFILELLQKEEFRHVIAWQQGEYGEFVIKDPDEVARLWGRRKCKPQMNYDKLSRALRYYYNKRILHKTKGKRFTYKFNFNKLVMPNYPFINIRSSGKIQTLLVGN
# How it was run: as §1
# [7] = biological target: ETV6 (Homo sapiens, UniProt P41212 1-452)
# How it was run: as §1
# [8] = biological target: T6, GABPA (Homo sapiens, UniProt Q06546 1-454)
# T6 sequence: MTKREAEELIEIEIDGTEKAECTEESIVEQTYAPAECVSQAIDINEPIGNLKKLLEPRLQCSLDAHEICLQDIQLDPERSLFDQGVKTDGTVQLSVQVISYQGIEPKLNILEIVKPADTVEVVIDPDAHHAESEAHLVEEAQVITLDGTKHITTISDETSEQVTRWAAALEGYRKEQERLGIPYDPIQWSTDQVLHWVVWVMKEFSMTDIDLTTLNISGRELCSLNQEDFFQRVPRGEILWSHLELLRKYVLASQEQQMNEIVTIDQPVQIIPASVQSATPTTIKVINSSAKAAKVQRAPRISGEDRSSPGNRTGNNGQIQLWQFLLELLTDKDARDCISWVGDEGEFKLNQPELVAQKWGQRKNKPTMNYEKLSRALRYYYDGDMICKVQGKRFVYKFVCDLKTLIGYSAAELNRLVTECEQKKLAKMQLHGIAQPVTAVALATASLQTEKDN
# How it was run: as §1
# [9] = biological target: ELF4 (Homo sapiens, UniProt Q99607 1-663)
# How it was run: as §1
# [10] = biological target: T7, ETV7 (Homo sapiens, UniProt Q9Y603 1-341)
# T7 sequence: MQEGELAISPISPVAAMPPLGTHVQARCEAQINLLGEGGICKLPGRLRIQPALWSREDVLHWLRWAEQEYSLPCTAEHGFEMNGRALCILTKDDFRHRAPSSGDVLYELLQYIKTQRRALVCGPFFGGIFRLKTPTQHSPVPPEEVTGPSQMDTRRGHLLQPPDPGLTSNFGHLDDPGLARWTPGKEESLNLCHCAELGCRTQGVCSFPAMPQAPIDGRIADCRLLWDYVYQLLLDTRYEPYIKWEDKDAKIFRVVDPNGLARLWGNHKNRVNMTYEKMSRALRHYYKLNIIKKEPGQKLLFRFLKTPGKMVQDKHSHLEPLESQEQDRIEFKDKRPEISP
# How it was run: as §1
# [11] = biological target: T8, ELK3 (Homo sapiens, UniProt P41970 1-407)
# T8 sequence: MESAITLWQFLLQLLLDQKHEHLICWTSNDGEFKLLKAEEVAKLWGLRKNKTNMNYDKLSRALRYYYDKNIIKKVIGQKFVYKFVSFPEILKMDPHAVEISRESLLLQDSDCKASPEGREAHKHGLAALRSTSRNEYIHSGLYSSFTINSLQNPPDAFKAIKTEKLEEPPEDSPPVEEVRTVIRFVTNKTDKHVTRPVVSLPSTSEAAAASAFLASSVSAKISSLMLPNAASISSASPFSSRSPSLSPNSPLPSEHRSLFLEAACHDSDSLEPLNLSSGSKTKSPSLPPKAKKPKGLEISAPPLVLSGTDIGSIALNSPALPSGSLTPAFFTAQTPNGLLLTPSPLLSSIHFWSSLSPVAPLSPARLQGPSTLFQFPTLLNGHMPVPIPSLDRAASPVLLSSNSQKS
# How it was run: as §1
# [12] = biological target: ETV1 (Homo sapiens, UniProt P50549 1-477)
# How it was run: as §1
# [13] = biological target: T9, ETV3L (Homo sapiens, UniProt Q6ZN32 1-361)
# T9 sequence: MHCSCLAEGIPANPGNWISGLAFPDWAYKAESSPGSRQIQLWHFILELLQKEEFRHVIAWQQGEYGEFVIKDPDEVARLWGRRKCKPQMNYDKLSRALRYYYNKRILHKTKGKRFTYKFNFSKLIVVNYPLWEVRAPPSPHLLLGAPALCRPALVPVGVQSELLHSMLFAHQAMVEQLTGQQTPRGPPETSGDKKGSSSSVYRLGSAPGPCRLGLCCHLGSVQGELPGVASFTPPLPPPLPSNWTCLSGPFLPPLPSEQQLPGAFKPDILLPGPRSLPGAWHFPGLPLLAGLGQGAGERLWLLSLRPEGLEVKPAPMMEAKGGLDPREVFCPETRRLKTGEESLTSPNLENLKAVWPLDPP
# How it was run: as §1
# ETV5, sequence (P41161 whole entry): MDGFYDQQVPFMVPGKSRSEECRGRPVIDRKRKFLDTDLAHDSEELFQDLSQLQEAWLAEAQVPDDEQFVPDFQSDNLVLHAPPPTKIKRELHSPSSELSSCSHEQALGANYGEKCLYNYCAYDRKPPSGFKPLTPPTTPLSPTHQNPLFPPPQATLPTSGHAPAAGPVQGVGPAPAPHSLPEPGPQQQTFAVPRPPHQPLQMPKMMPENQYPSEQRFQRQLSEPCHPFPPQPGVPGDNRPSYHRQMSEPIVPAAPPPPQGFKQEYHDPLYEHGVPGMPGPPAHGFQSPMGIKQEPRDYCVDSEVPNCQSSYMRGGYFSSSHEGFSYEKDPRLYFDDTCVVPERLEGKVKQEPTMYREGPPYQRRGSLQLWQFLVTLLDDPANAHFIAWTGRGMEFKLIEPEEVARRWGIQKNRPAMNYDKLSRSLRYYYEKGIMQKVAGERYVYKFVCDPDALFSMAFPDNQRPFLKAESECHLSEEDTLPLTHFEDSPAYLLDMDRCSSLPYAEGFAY
# ETV6, sequence (P41212 whole entry): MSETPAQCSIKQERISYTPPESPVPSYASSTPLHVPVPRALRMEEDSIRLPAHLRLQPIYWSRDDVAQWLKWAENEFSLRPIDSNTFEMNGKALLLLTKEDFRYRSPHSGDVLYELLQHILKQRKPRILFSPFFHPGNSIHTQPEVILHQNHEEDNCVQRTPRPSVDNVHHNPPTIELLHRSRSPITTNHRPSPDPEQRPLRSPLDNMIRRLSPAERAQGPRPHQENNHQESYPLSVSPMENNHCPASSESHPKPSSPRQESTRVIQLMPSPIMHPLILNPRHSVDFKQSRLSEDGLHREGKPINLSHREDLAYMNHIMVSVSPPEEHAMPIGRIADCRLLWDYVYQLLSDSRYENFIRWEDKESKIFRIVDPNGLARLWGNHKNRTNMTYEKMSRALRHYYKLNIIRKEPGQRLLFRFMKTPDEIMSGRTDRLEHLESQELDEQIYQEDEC
# ELF4, sequence (Q99607 whole entry): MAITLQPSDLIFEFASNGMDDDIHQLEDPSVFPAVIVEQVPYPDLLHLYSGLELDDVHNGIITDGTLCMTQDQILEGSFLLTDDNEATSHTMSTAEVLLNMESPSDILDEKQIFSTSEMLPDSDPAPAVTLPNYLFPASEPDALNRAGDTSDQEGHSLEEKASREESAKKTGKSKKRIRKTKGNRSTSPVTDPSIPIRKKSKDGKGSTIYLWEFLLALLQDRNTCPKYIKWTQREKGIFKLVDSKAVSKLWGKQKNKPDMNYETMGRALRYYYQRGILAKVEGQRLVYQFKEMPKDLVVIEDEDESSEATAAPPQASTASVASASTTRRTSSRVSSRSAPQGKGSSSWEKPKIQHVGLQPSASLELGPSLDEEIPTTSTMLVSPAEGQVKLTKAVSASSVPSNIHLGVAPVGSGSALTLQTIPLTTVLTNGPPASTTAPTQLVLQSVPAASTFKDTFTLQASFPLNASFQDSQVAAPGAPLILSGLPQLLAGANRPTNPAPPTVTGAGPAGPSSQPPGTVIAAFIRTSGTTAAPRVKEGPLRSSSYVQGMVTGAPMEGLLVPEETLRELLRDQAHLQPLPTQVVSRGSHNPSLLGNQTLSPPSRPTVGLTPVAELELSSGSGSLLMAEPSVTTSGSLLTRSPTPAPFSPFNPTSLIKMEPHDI
# ETV1, sequence (P50549 whole entry): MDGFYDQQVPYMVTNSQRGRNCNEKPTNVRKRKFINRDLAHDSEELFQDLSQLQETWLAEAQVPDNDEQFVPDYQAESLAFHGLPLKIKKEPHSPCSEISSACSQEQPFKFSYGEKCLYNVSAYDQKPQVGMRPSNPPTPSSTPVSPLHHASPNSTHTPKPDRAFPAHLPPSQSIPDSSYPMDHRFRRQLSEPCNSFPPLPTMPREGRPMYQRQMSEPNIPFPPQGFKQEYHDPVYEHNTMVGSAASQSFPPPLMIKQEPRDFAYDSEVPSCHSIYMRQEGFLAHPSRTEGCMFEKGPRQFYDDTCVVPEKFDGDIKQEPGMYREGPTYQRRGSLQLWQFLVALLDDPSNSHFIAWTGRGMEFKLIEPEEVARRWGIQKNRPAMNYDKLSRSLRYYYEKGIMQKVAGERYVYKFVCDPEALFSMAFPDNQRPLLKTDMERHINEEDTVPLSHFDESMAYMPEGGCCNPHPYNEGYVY
sequence,measurement,setting,value
TGAAGC,binding signal,[1],"1.05 fold enrichment (6-mer frequency, TF over GST control)"
same,binding signal,[2],"1.04 fold enrichment (6-mer frequency, TF over GST control)"
same,binding signal,[3],"1.01 fold enrichment (6-mer frequency, TF over GST control)"
same,binding signal,[4],"1.04 fold enrichment (6-mer frequency, TF over GST control)"
same,binding signal,[5],"1.07 fold enrichment (6-mer frequency, TF over GST control)"
same,binding signal,[6],"1 fold enrichment (6-mer frequency, TF over GST control)"
same,binding signal,[7],"1.01 fold enrichment (6-mer frequency, TF over GST control)"
TAGGCC,binding signal,[8],"1.02 fold enrichment (6-mer frequency, TF over GST control)"
same,binding signal,[3],"1.05 fold enrichment (6-mer frequency, TF over GST control)"
same,binding signal,[9],"1.01 fold enrichment (6-mer frequency, TF over GST control)"
same,binding signal,[10],"1.03 fold enrichment (6-mer frequency, TF over GST control)"
AGCGGC,binding signal,[11],"1.03 fold enrichment (6-mer frequency, TF over GST control)"
same,binding signal,[3],"1.03 fold enrichment (6-mer frequency, TF over GST control)"
same,binding signal,[4],"1 fold enrichment (6-mer frequency, TF over GST control)"
same,binding signal,[12],"1.09 fold enrichment (6-mer frequency, TF over GST control)"
same,binding signal,[13],"1.01 fold enrichment (6-mer frequency, TF over GST control)"
same,binding signal,[10],"1.01 fold enrichment (6-mer frequency, TF over GST control)"
same,binding signal,[7],"1.15 fold enrichment (6-mer frequency, TF over GST control)"
